According to the supplement of paper PMC11732987, “Enantioselective OTUD7B fragment discovery through chemoproteomics screening and high-throughput optimisation” (Communications Chemistry, 2025):

How the values were obtained:
Assay in all cases: log2 ratio of Biotin-Ahx-Ub-VS probe labelling (fragment/DMSO); higher = less target engagement (more negative = stronger competition), active = hit call of the paper (q ≤ 0.05, log2 ratio ≤ -1)
Conditions in all cases: compound concentration: 200 uM; treatment time: 3 h
USP42 = target: T1, USP42 (UniProt Q9H9J4)
T1 sequence (whole entry): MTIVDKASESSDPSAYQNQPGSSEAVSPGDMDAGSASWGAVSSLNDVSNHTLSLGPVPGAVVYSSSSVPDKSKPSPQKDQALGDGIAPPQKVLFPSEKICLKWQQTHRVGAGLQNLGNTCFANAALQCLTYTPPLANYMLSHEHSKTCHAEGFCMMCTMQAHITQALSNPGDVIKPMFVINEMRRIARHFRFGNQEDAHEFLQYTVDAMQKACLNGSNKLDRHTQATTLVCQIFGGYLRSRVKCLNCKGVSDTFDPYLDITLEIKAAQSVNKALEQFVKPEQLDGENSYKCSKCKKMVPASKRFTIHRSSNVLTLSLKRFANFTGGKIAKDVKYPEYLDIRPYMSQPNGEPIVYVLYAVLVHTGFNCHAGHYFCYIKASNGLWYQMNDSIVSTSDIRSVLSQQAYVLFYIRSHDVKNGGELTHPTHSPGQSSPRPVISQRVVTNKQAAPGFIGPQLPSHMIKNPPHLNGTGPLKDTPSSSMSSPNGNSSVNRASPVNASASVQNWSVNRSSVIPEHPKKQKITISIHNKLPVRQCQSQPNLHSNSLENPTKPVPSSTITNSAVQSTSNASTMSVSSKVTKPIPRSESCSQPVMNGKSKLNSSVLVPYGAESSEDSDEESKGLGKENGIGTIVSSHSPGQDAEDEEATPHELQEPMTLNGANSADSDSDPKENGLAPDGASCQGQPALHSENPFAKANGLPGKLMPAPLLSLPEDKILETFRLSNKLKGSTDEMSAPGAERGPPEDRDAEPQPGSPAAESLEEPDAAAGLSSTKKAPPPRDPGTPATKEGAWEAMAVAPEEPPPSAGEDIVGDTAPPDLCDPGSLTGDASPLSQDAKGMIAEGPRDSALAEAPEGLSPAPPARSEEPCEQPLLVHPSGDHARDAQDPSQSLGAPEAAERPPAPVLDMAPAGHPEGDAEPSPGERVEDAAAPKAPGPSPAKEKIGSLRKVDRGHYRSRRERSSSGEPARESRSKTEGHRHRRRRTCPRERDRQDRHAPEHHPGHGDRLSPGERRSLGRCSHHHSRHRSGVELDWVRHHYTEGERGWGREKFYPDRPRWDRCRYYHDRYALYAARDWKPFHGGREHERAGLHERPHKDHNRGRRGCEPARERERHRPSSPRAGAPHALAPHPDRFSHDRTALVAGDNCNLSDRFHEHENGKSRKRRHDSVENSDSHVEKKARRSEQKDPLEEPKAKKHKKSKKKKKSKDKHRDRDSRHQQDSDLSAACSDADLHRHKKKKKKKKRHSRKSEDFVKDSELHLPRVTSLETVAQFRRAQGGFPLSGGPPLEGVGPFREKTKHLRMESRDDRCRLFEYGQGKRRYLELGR
In short: (§1)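 Each value is an average log2 ratio of fragment to vehicle, tested by unpaired t-test. The underlying Spectronaut label-free quantities were global-median-normalised, and only proteins with ≥2 unique peptides were included. Triplicate HEK293T lysate samples (495 µg) were exposed to fragment at 200 µM or vehicle for 3 h, then to Biotin-Ahx-Ub-VS at 0.5 µM final for 1 h, before NeutrAvidin enrichment of labelled DUBs, LysC and trypsin digestion, and diaPASEF LC-MS/MS.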

USP46 = USP46 (UniProt P62068)
In short: as §1

USP47 = target: T2, USP47 (UniProt Q96K76)
T2 sequence (whole entry): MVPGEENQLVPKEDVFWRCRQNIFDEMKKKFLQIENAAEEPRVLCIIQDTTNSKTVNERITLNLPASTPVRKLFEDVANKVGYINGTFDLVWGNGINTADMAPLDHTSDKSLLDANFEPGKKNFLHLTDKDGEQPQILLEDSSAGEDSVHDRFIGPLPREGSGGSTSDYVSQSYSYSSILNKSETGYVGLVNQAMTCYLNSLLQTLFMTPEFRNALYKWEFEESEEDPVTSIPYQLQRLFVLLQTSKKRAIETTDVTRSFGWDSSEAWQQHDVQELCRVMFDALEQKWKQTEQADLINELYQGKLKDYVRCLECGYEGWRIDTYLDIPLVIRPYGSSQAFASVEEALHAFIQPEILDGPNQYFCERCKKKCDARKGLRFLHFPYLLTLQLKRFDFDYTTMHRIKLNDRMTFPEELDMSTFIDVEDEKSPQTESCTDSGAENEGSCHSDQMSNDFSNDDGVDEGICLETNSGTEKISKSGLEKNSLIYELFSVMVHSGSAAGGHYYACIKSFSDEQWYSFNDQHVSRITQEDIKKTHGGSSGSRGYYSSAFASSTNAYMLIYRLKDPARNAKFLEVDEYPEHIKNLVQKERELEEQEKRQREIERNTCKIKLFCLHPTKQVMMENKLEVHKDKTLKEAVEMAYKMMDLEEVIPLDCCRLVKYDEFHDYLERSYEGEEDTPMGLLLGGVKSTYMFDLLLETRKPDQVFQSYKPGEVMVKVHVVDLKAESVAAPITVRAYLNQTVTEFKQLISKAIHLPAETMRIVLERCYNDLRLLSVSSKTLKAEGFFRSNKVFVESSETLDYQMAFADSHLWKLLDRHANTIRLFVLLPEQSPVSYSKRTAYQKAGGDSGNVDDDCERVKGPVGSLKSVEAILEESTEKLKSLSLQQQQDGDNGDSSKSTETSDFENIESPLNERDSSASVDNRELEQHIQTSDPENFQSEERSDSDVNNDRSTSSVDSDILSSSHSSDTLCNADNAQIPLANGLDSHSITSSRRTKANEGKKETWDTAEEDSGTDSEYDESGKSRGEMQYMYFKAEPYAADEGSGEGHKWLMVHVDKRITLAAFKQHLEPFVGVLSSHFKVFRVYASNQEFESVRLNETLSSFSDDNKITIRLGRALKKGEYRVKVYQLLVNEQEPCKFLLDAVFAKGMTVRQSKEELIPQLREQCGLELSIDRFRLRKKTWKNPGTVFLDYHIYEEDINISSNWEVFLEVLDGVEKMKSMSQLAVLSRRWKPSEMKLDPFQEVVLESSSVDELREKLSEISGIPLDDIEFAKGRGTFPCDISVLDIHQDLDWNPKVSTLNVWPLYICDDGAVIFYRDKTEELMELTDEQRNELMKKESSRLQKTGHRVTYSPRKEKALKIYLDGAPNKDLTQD
In short: as §1

USP48 = target: T3, USP48 (UniProt Q86UV5)
T3 sequence (whole entry): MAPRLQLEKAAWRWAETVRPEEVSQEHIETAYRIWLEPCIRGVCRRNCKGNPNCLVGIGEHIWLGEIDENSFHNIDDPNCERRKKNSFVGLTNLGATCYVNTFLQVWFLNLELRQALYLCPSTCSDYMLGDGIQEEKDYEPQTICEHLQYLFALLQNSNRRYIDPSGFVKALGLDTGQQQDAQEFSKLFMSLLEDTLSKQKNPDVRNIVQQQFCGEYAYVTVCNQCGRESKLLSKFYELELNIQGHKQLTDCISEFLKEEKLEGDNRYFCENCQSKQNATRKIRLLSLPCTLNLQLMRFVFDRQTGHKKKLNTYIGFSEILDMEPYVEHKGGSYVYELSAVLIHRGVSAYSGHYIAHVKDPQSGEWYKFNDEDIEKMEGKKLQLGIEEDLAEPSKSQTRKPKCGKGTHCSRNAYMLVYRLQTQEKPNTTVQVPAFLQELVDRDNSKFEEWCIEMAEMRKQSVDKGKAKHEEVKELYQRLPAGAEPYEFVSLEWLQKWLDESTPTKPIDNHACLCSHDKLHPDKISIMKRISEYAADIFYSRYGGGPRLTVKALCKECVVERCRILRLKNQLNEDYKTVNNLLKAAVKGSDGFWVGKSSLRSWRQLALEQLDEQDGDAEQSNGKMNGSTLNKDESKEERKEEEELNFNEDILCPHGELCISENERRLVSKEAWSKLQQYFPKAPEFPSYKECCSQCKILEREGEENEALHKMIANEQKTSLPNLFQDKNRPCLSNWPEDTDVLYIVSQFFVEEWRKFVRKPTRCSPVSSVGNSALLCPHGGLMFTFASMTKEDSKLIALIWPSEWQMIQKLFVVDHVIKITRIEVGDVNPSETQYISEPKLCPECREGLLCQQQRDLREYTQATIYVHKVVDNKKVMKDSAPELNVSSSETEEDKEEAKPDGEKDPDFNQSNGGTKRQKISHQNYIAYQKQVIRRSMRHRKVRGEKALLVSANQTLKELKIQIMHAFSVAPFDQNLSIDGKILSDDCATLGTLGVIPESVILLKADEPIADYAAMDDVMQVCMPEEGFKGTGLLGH
In short: as §1

USP5 = target: T4, USP5 (UniProt P45974)
T4 sequence (whole entry): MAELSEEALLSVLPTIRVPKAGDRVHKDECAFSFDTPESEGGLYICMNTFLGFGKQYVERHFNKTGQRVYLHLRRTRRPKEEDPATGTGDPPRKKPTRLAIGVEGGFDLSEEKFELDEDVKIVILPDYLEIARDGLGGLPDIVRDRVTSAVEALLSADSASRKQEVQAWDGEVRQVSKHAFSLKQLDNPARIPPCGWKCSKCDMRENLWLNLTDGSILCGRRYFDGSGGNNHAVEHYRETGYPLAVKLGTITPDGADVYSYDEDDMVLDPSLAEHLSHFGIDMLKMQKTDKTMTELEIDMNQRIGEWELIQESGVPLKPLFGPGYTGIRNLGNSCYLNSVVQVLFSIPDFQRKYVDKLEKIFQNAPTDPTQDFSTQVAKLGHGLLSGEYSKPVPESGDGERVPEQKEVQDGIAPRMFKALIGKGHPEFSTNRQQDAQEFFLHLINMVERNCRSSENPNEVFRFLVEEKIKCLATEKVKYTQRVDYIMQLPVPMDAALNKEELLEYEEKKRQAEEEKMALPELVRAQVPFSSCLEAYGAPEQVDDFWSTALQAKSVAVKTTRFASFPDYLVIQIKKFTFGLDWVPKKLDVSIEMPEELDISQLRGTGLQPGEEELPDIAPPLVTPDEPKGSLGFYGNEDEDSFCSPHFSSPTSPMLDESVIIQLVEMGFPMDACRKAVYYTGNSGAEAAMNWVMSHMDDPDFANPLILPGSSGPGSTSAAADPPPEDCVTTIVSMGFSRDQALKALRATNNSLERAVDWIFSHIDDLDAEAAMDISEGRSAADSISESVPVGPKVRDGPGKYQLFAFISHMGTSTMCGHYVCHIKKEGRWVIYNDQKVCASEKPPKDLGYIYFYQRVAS
In short: as §1

USP54 = USP54 (UniProt Q70EL1)
In short: as §1

USP7 = USP7 (UniProt Q93009)
In short: as §1

USP8 = target: T5, USP8 (UniProt P40818)
T5 sequence (whole entry): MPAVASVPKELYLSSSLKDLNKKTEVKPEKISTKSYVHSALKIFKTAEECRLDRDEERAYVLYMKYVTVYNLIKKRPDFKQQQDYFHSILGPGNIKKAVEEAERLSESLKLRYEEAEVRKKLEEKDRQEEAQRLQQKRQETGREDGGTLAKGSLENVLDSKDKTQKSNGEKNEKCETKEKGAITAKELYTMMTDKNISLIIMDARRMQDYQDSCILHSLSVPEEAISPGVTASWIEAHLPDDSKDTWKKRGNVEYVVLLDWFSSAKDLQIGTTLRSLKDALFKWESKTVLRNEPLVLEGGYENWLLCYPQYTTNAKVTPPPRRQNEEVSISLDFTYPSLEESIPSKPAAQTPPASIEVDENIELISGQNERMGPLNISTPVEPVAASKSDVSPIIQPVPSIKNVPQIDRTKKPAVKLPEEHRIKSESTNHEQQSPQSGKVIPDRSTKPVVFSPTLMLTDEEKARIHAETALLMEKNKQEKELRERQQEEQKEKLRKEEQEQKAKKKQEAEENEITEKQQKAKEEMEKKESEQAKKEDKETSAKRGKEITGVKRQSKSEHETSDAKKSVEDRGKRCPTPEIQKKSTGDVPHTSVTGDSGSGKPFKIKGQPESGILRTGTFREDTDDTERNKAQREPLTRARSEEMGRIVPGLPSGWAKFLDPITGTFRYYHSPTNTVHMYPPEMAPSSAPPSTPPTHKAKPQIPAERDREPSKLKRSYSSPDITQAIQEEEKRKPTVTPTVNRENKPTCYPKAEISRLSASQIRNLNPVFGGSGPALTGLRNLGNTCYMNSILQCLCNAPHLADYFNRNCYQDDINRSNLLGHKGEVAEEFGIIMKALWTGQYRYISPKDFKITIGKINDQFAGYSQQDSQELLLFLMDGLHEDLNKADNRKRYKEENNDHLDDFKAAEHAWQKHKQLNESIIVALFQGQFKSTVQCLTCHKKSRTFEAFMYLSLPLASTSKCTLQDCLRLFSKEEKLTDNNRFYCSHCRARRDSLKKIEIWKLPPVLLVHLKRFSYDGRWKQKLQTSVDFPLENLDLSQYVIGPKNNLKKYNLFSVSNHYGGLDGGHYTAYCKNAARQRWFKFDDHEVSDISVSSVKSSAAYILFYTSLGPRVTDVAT
In short: as §1

USP9X = USP9X (UniProt Q93008)
In short: as §1

UniProt O00487 = target: UniProt O00487
In short: as §1

Measured: log2 ratio of Biotin-Ahx-Ub-VS probe labelling

USP9X, sequence (Q93008 whole entry): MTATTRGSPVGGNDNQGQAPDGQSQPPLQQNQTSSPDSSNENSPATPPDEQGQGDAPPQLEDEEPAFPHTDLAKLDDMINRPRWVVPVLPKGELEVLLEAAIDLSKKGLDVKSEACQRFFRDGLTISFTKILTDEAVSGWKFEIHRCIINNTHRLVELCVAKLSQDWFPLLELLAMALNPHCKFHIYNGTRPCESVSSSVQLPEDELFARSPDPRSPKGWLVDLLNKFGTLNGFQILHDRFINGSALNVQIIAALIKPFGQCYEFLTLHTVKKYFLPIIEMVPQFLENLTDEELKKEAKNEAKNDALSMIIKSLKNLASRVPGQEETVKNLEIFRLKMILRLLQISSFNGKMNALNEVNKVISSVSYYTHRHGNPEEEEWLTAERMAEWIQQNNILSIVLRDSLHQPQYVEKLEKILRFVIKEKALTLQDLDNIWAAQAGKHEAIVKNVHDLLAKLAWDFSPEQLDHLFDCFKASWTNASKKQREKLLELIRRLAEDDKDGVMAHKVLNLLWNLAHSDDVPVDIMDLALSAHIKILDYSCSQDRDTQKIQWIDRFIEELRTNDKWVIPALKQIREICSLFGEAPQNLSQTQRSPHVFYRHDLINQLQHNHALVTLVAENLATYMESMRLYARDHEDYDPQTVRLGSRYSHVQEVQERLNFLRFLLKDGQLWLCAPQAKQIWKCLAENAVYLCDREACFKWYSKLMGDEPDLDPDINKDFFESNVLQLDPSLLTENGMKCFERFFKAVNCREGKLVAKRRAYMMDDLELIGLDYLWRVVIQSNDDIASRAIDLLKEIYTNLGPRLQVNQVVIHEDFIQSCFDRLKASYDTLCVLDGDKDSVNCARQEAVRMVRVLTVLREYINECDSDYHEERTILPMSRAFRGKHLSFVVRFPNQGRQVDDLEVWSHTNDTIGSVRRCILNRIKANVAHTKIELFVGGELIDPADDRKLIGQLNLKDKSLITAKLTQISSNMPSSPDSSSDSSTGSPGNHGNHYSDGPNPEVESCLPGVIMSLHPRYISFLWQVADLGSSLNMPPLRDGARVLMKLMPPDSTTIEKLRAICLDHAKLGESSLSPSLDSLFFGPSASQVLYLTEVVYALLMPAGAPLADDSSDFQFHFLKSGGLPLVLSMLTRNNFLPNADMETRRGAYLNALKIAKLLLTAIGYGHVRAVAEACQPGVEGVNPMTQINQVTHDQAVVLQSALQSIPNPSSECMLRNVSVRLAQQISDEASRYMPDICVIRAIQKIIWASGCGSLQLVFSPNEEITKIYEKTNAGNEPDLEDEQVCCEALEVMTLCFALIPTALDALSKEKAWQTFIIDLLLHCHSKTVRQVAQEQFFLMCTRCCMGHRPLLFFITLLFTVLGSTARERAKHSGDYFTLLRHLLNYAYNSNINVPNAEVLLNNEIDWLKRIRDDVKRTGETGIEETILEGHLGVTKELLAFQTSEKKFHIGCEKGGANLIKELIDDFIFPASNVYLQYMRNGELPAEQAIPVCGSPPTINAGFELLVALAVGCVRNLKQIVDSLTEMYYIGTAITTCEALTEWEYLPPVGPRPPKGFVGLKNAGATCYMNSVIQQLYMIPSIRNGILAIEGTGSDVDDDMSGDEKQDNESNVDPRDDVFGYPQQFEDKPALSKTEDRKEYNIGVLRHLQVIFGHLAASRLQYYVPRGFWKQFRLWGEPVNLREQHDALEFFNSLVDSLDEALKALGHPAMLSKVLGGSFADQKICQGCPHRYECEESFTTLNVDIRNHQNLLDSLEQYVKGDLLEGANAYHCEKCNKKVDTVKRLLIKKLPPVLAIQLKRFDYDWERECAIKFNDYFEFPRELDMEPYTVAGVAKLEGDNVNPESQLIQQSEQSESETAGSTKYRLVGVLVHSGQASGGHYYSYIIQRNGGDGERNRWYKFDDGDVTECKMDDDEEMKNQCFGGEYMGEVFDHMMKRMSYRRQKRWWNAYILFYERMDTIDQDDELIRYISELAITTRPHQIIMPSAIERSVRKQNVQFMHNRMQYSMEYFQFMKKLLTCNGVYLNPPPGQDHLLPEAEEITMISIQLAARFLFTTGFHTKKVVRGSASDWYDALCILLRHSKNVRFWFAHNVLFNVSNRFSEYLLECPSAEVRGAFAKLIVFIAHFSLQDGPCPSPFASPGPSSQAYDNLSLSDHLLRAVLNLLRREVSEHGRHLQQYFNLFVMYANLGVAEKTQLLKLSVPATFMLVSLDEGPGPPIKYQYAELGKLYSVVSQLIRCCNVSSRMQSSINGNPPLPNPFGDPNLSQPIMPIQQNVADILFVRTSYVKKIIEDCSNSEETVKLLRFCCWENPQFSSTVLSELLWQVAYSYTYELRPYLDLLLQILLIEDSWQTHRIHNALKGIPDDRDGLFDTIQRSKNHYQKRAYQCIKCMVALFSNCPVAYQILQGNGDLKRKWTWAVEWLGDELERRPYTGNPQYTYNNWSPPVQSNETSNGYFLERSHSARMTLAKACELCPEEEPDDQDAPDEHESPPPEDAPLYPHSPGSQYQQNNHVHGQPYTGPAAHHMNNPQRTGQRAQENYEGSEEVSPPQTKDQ
UniProt O00487, sequence (O00487 whole entry): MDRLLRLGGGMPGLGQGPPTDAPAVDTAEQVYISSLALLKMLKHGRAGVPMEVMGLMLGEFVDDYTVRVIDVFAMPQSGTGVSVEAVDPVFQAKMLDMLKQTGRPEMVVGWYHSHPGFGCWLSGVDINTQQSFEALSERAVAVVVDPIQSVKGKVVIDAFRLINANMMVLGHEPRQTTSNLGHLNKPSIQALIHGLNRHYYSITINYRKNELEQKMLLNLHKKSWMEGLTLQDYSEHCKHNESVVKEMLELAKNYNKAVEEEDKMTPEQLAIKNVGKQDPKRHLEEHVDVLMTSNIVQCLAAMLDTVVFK
USP7, sequence (Q93009 whole entry, looked up): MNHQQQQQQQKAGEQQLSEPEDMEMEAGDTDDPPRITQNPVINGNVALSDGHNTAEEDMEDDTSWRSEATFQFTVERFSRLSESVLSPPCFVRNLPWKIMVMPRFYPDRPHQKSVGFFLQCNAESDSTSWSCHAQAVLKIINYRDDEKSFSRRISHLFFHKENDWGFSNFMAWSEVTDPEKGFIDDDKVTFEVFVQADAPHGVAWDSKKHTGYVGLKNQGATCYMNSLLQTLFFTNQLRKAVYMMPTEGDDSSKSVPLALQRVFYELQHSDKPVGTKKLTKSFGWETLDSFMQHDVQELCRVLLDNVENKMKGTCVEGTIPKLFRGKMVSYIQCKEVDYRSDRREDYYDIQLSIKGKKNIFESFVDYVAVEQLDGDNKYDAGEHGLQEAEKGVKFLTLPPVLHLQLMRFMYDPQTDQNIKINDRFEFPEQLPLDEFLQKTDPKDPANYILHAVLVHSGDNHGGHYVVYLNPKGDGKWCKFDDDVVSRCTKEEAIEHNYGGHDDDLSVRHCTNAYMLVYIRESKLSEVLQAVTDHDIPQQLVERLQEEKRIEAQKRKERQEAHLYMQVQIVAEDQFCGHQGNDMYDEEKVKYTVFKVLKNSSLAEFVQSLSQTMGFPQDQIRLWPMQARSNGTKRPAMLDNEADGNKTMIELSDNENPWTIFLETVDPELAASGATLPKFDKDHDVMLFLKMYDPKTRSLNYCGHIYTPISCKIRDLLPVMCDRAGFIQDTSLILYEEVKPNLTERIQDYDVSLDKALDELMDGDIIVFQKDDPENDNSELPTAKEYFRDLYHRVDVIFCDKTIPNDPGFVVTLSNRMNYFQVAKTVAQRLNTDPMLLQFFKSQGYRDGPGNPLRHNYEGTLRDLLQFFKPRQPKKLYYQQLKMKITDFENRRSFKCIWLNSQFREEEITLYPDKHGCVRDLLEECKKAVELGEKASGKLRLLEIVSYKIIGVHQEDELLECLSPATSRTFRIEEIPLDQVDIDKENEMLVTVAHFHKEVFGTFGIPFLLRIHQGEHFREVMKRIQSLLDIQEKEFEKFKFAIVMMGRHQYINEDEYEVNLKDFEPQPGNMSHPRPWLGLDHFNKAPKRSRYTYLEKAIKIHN
USP46, sequence (P62068 whole entry): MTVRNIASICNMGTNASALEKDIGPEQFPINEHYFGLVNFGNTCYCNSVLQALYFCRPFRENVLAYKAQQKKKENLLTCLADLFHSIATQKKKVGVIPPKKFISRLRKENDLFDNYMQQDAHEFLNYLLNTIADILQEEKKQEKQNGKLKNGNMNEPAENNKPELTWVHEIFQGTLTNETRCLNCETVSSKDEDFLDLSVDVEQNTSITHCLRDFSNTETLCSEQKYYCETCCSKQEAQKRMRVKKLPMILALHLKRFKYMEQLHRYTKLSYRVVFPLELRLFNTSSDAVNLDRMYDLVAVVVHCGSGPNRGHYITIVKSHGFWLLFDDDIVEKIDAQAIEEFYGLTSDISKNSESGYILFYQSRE

Cc1ccc(CN(C)C(=O)CCl)o1
inactive: USP42 0.191 | USP46 -0.175 | USP47 0.0147 | USP48 -0.264 | USP5 0.245 | USP54 0.355 | USP7 -0.538 | USP8 -0.199 | USP9X -0.23 | UniProt O00487 -0.0611
